Only some compounds are listed: those with a hit (about 15% of all), similar ones and a draw of the others.
Pf growth 96h – P. falciparum growth inhibition at 96 hours | 320,000 compounds, 6.9% hits | P. falciparum luciferase reporter growth, 96 h | AID 504834 | Potency, µM (top dose mostly 28.7 µM), inactives show top-dose activity change, negative = inhibition, hits mostly inhibitors; also: potency is read from the fitted curve at half-maximal effect; % is scaled to controls: 0 for no effect and ±100 for the full control effect
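Two parasite generations (96 h, 37 C, 5% CO2) of compound exposure in infected erythrocytes (0.05% parasitemia, 2% hematocrit). Luciferase-reporter P. falciparum; decreased luminescence indicates inhibited growth, aimed at apicoplast-acting delayed death.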
HCV inh – HCV inhibition | 340,000 compounds, 3.4% hits | AID 651820 | Huh7.5.1 HCVcc-Cre infection, luciferase reporter, 44 h | Potency, µM (doses to about 41.8 µM), for the others: at the top dose activity change, negative = inhibition, usual class: inhibitors; also: potency is read from the fitted curve at half-maximal effect; % is scaled to controls: 0 for no effect and ±100 for the full control effect
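Whole-lifecycle infectious HCVcc-Cre system; cells 1,000/well, compound then virus (~0.5 moi) added 4 h after plating, 44 h culture. Luciferase read 15 sec following 15 min substrate incubation, room temp.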
HCMV antiviral – blocks human cytomegalovirus replication. activity change, negative = inhibition, % at 57.5 µM. HFF cells, HCMV-luciferase reporter, 72 h; active compounds read low. 410,000 compounds, 4.5% hits. AID 1259415; in the data active = activity change below about -60%; inconclusive = no clear call, values can overlap the other calls; inactive = above about -39%; also: % is scaled to controls: 0 for no effect and ±100 for the full control effect
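Luciferase read-out from HCMV-luciferase-infected HFFs (MOI 1 PFU/cell) 72 h post infection at 37C; compounds added after 16 h cell attachment; activity normalized between buffer-only basal and Salinomycin (10uM) inhibitor controls.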
Pf growth 48h – P. falciparum growth inhibition at 48 hours (one generation); 310,000 compounds, 5.9% hits; Potency, µM (series often up to 28.7 µM), for the others: at the highest dose activity change, negative = inhibition, usual class: inhibitors; P. falciparum luciferase growth in erythrocytes, 48 h; also: potency is read from the fitted curve at half-maximal effect; % is scaled to controls: 0 for no effect and ±100 for the full control effect
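Here the parasites carry a stable luciferase gene and grow inside erythrocytes in Albumax-based RPMI medium with compound for one erythrocytic cycle. Activity is scored as loss of luminescent signal.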
Sm TGR block – inhibitors of Schistosoma mansoni thioredoxin glutathione reductase; Q962Y6; purified TGR, DTNB reduction, TNB absorbance 405 nm; Potency, µM (titrated, usually from 114 µM), for inactives: at the highest dose activity change, negative = inhibition, most hits filed as inhibitors; 360,000 compounds, 3% hits; AID 485364; also: potency is read from the fitted curve at half-maximal effect; % is scaled to controls: 0 for no effect and ±100 for the full control effect; nearly all actives have a fitted effect of over 60% in size
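Kinetic colorimetric format: TGR-catalysed, NADPH-driven DTNB reduction monitored via TNB absorbance. Enzyme dispensed at 20 nM; compound exposure 15 min at room temperature before reaction start.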
SARS PLpro yeast – blocks SARS-CoV papain-like protease in a yeast assay | 330,000 compounds, 0.19% hits | S. cerevisiae expressing SARS-CoV PLpro, growth rescue | AID 485353 | Potency, µM (series often up to 32.9 µM), for the others: at the top dose activity, positive = growth rescue, most hits filed as activators; calls by dose curve; also: potency is read from the fitted curve at half-maximal effect; 0% is about no effect; nearly all actives have a fitted effect of over 55% in size
* marks the source's active call; other numbers are inactive results; i = inactive; u = inconclusive; x = no result shown. Unless noted, calls follow the shape of the dose curve; as a rule, active = well fitted curve in the direction sought with a large enough effect; inconclusive = small, poorly fitted or top-dose-only effect, or another doubt; inactive = no such curve, though single readings can be large; an effect the other way counts as inactive or inconclusive.

SMILES | Pf growth 96h | HCV inh | HCMV antiviral | Pf growth 48h | Sm TGR block | SARS PLpro yeast
Cc1ccc(-c2csc(N3CCC[C@@H]3C(=O)NCCn3c(C(F)(F)F)nc4ccccc43)n2)cc1 | 2.33µM* | u | -24.7 | u | -7.8% | -14.4%
COc1ccc(OC)c(NC(=O)CN(c2ccc(C)cc2)S(=O)(=O)c2c(C)noc2C)c1 | 1.85µM* | u | 11.7 | u | -22.3% | -3.1%
CCOc1ccc2nc(N3CCCC(C(=O)NCCCN4C(C)CCCC4C)C3)sc2c1 (stereo not given) | u | 2.51µM* | 50.4 | -19.3% | -8.5% | -3.0%
COc1ccc(-c2nc(CS(=O)CC(=O)NCc3ccc(F)cc3)c(C)o2)cc1OC (stereo not given) | x | x | 2.4 | x | u | x
COc1ccc(N(CC(=O)NCc2ccco2)S(C)(=O)=O)c(OC)c1 | i | 9.1% | 22.0 | 1.9% | -17.5% | 0.2%
CC(C)c1ccc(-c2noc(C3CCCN(C(=O)c4ccc(F)cc4F)C3)n2)cc1 (stereo not given) | 51.1% | 11.2µM* | -8.4 | u | -1.6% | -7.3%
COc1ccccc1OCC(=O)N/N=C1/C=C(C)CC1 | u | 3.0% | -15.6 | -3.1% | 0.9% | 0.1%
CC(C)(O)[C@@H]1CC[C@@](C)(C2CC[C@]3(C)C2[C@H](O)CC2[C@@]4(C)CC[C@H](O)C(C)(C)C4[C@@H](O[C@H]4O[C@@H](CO)[C@H](O)[C@@H](O)[C@@H]4O[C@@H]4O[C@H](CO)[C@@H](O)[C@H](O)[C@H]4O)C[C@]23C)O1 (stereo in doubt) | x | -0.6% | -17.6 | x | x | 6.9%
O=C(NC1CCCCC1)C(c1cccc2ccccc12)n1c(=O)c(-c2ccco2)nc2ccccc21 (stereo not given) | x | x | 15.9 | x | x | x
CC(C)CC(N)c1csc(NC(=O)Nc2ccccc2Cc2ccccc2)n1 (stereo not given) | x | x | -35.4 | x | x | x
CCn1c(=O)c2cc(C(=O)NCCc3cccc(C)c3)sc2c2ccccc21 | x | x | -20.4 | x | -5.3% | x
O=C(COC(=O)CCc1ccc(S(=O)(=O)N2CCCCC2)cc1)Nc1cccc2ccccc12 | 33.7% | 15.0% | -106.3* | 1.3% | 7.7% | -5.1%
CCOC(=O)C1=C(C)N=c2s/c(=C\c3ccc(OCC(=O)O)cc3)c(=O)n2C1c1ccc(Cl)cc1 (stereo not given) | 1.47µM* | u | -22.8 | 9.28µM* | -52.0% | 2.2%
O=C(N/N=C1\CC2CC=CC12)c1ccc(Br)cc1 (stereo not given) | -2.8% | 36.7% | 42.3 | 12.2% | -3.7% | -2.2%
CCN1C(=O)[C@@H]2[C@@H](c3ccc(-c4ccc(C(C)=O)cc4)cc3)N3CCC[C@@]3(C(=O)OC)[C@@H]2C1=O | u | -11.1% | 31.2 | 9.28µM* | -28.1% | -0.2%
NC(=O)c1ccc[n+]([C@H]2O[C@@H](COP(=O)([O-])OP(=O)(O)OC[C@H]3O[C@@H](n4cnc5c(N)ncnc54)[C@H](O)[C@@H]3O)[C@H](O)[C@@H]2O)c1 | 4.6% | 14.6% | x | 0.2% | u | -3.5%
CCC1Sc2ccc(S(=O)(=O)Nc3ccc(OC)c(OC)c3)cc2NC1=O (stereo not given) | 0.0% | 10µM* | -75.7* | 11.4% | -12.5% | 25.7%
O=C(c1ccc2c(c1)OCO2)N(Cc1ccco1)C1(C(=O)NC2CCCCC2)CCCCC1 | 57.4% | 10µM* | -33.6 | x | -21.5% | -11.7%
CN(Cc1ccccc1OCCO)CC1CCCN(CCc2ccc(Cl)cc2)C1 (stereo not given) | u | u | 34.4 | u | -17.3% | -0.8%
COc1cc(CN2CCC(CCC(=O)NC3CC3)CC2)cc(Cl)c1OC | 0.0% | -2.6% | 18.6 | -14.9% | 0.5% | 1.1%
CC(C)NC(=O)c1ccc(CSCc2ccccc2Cl)o1 | 4.65µM* | u | 39.2 | 1.47µM* | 0.0% | -3.3%
CCC(=O)Nc1ccc(N/C(N)=N/c2nc(C)cc(C)n2)cc1 | u | u | 15.2 | -4.1% | 17.6% | 1.1%
COc1ccc(CC(C)CC(=O)NCCc2ccc(OC)c(OC)c2)cc1 (stereo not given) | u | u | -60.6* | -11.6% | -9.8% | -1.5%
CCc1ccc(N(C2C=CS(=O)(=O)C2)S(=O)(=O)c2ccccc2)cc1 (stereo not given) | 0.1% | 6.7% | -23.9 | u | 6.2% | -2.7%
O=S(=O)(c1ccc(F)cc1)N1CCN(C(=S)NCC2CCCO2)CC1 (stereo not given) | 2.08µM* | u | 47.1 | 2.62µM* | -1.2% | 3.2%
SMILES | Pf growth 96h | HCV inh | HCMV antiviral | Pf growth 48h | Sm TGR block | SARS PLpro yeast
CCNC(=O)C1(C)CCN(Cc2cccc3ccccc23)C1 (stereo not given) | x | x | -6.3 | x | x | x
CC(=O)N1c2ccc(S(=O)(=O)N3CCC(C(=O)N4CCCCC4)CC3)cc2CC1C (stereo not given) | u | u | u | u | 2.6% | 4.0%
COc1cccc(CNC(=O)CCC(=O)N2CC(C)Sc3ccccc32)c1 (stereo not given) | x | x | -19.4 | x | -2.7% | x
CCOC(=O)NC1(NCc2ccccc2)Oc2ccccc2O1 | u | u | -25.7 | u | 31.6µM* | 0.9%
C/C(CC(=O)Nc1ccc(Cl)cn1)=N\NC(=O)Cc1cccs1 | 19.7% | -0.5% | u | 17.0% | -12.6% | 1.1%
O=C1C2CC3N1CCC31c3ccccc3-n3c1c2ccc3=O (stereo not given) | x | 16.7% | -39.0 | x | x | x
COc1ccc(C(=O)NNC(=O)C2CC=CCC2)cc1 (stereo not given) | 2.33µM* | -4.6% | 42.0 | 59.2% | -3.2% | -7.3%
COc1cccc2cc(-c3nnc(SCC(=O)Nc4nc(C)cs4)n3C)oc12 | u | 12.6µM* | 5.2 | u | -28.8% | 3.5%
COCC1CCCN(Cc2cn(Cc3ccccc3)nc2-c2cc3ccccc3o2)C1 (stereo not given) | -16.9% | u | -77.7* | u | 3.2% | -0.1%
Cc1nnc2ccc(-c3ccc(NC(=O)Cc4cccs4)cc3)nn12 | 9.28µM* | -7.0% | 25.9 | 37.5% | -23.9% | 0.5%
CC1=C(C(=O)c2ccccc2)C(c2ccc(OC(F)F)cc2)NC(=S)N1 (stereo not given) | u | u | 23.7 | u | 1.0% | 0.6%
Cc1ccc(-c2ccccc2[C@@H]2C[C@H]3CN(C)C(=O)[C@]34CCCN24)o1 | -11.6% | 10.5% | 39.5 | -4.3% | 9.4% | -1.5%
CC1CCN(C(=O)COC(=O)CNC(=O)c2ccccc2F)CC1 | -7.8% | 15.9% | -26.5 | 5.9% | 1.9% | 0.8%
CC1(C#N)c2ccccc2C(Br)=CN1C(=O)c1ccccc1 (stereo not given) | u | 6.5% | 2.2 | 10.4µM* | -36.0% | 8.5%
CCN(CC)c1ccc(CNCCc2ccccc2F)cc1 | 9.28µM* | u | -8.1 | -10.8% | 8.1% | 0.0%
CCN(CC(=O)Nc1cc(Cl)ccc1C)C(=O)c1cc(S(=O)(=O)N2CCCCCC2)ccc1OC | u | u | -30.3 | u | -2.9% | 3.9%
CCn1cc(C(=O)NCCc2ccc(Cl)cc2)c(=O)c2cc(S(=O)(=O)N(C)C)ccc21 | u | 3.9% | 37.5 | u | -2.4% | 8.2%
O=C(CSc1nnc(-c2ccc3c(c2)OCO3)o1)Nc1ncc(Cl)cc1Cl | u | 0.5% | -60.9* | 17.1% | 2.3% | -6.0%
CC(=O)N/C(=C\c1ccccc1)C(=O)OCc1cccc(S(=O)(=O)N(C)C)c1 | u | u | -11.2 | u | -9.9% | 1.7%
COC(=O)c1cc(-n2cccc2)ccc1N1CCOCC1 | 4.2% | 6.3% | -20.9 | 6.8% | 4.8% | -0.2%

Source: PubChem (National Center for Advancing Translational Sciences (NCATS))
